# Measured values published in PubChem BioAssay (Tox21).
# Records with an inconclusive call do not appear. The source made the active and inactive calls. The call rests on the fitted dose curve.
# Target: Vitamin D3 receptor (Homo sapiens) (UniProt P11473)
# Assay: qHTS assay to identify small molecule agonists of the vitamin D receptor (VDR) signaling pathway (AID 743222)
# Conditions: HEK293T VDR-UAS-bla, beta-lactamase FRET ratio, 16 h; series mostly up to 63.5 µM; activation: at the top concentration
# From the text: National Center for Advancing Translational Sciences [NCATS]
# NIH Chemical Genomics Center [NCGC]
# U.S. Environmental Protection Agency [EPA]
# National Institutes of Environmental Health Sciences [NIEHS]
# National Toxicology Program [NTP]
# U.S. Food and Drug Administration [FDA]
# The vitamin D receptor (VDR), a member of nuclear hormone receptor superfamily, plays a critical role in calcium homeostasis and bone metabolism. It is also involved in cell differentiation and growth, and thrombogenicity.
# Tox21 Assay Protocol Summary:
# VDR-bla cells were dispensed at 2,000 cells/6 uL/well into black wall/clear-bottom 1536-well plates using a Multidrop Combi (Thermo Fisher Scientific, Waltham, MA) dispenser. After the assay plates were incubated at a 37C and 5% CO2 for 4 h, 23 nL of compounds dissolved in DMSO, positive controls or DMSO only was transferred to the assay plate by a Pintool station (Kalypsys, San Diego, CA). The plates were incubated at 37C and 5% CO2 for 16 h. After 1 uL of LiveBLAzerTM B/G FRET substrate was added using a Bioraptr Flying Reagent Dispenser (FRD) workstation (Beckman Coulter, Indianapolis, IN, USA), the plates were incubated at room temperature for 2 h, and fluorescence intensity was measured by an Envision plate reader (PerkinElmer, Shelton, CT).
# On the % scale 0 is the no-effect control and ±100 the full control effect.
# Vitamin D3 receptor (Homo sapiens), sequence (P11473 whole entry, looked up): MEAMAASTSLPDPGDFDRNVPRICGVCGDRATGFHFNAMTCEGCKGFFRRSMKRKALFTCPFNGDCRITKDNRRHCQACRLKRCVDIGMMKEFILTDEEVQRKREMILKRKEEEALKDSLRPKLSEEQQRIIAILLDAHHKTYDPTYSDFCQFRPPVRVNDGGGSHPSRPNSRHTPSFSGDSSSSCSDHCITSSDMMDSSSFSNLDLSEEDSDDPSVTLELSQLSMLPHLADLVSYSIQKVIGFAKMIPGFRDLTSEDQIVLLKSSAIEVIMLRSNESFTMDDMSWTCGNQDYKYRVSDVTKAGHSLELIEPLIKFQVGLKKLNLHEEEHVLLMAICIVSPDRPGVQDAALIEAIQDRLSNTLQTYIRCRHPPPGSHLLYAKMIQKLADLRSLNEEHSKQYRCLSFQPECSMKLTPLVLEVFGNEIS
Structure (SMILES),activation,outcome
C[CH2][Hg][S]c1ccccc1C(=O)O,2.12% (inactive),–
CCOP(=S)(S)OCC,-2.35% [at 81.1 µM] (inactive),–
CCOP(=S)(OCC)Oc1ccc(S(C)=O)cc1 (stereo not given),-0.857% (inactive),–
O=C(Cc1ccccc1)c1ccccc1,3.43% (inactive),–
Clc1ccc(Cl)c(Cl)c1,–,inactive
C[C@H]1[C@@H]2Cc3ccc(O)cc3[C@@]1(C)CCN2C,2.9% [at 236 µM] (inactive),–
Nc1cc(Cl)cc(C(=O)O)c1Cl,–,inactive
CCCCCCCCn1sccc1=O,–,inactive
O=S(=O)(c1ccccc1)c1ccccc1,2.53% (inactive),–
CC(Oc1cccc(Cl)c1)C(=O)O (stereo not given),-0.819% (inactive),–
NCCc1cc(O)c(O)cc1O,-6.82% (inactive),–
Cc1ccc2c(C)cccc2c1,5.15% (inactive),–
CCCCCCCCCCCCN(C)C,0.174% (inactive),–
CCC(C)Cl (stereo not given),-10.4% (inactive),–
Cc1nc(N(C)C)nc(OC(=O)N(C)C)c1C,7.3% (inactive),–
CCOC(=O)NC(O)C(Cl)(Cl)Cl (stereo not given),3.57% (inactive),–
Nc1c(Br)cc(Br)c2c1C(=O)c1ccccc1C2=O,4.66% [at 29.5 µM] (inactive),–
Cc1ccccc1,0.718% (inactive),–
O=[N+]([O-])/C=C/c1ccccc1,7.39% (inactive),–
CC(Cl)C(=O)O (stereo not given),3.56% [at 81.1 µM] (inactive),–

Structure (SMILES),activation,outcome
O=[N+]([O-])O[C@H]1CO[C@H]2[C@@H]1OC[C@H]2O[N+](=O)[O-],-3.24% (inactive),–
CCCCC(CC)COC(=O)c1c(Br)c(Br)c(Br)c(Br)c1C(=O)OCC(CC)CCCC (stereo not given),7.93% (inactive),–
SCc1ccccc1,-13.6% [at 81.1 µM] (inactive),–
CCOP(=S)(OCC)SCSc1cc(Cl)ccc1Cl,0.218% (inactive),–
C=CCSSCC=C,1.01% (inactive),–
CC(=O)OC(c1ccccc1)C(Cl)(Cl)Cl (stereo not given),-4.14% (inactive),–
O=C(Cl)OCCOCCOC(=O)Cl,1.34% (inactive),–
C[N+]1(CCF)[C@@H]2CC[C@H]1CC(OC(=O)C(O)(c1ccccc1)c1ccccc1)C2 (stereo not given in full),3.28% (inactive),–
CC(C)(C)NCC(O)c1cc(Cl)c(N)c(C(F)(F)F)c1 (stereo not given),-8.11% (inactive),–
OCCCl,1.68% (inactive),–
CCc1cnc(C2=NC(C)(C(C)C)C(=O)N2)c(C(=O)O)c1 (stereo not given),–,inactive
CCCSP(=S)(OCC)Oc1ccc(SC)cc1 (stereo not given),-14.1% (inactive),–
CON(C)C(=O)Nc1ccc(Cl)cc1,0.248% (inactive),–
ClCc1ccccc1Cl,3.65% [at 81.1 µM] (inactive),–
CCC(C)(C)c1ccc(O)c(C(C)(C)CC)c1,–,inactive
CC(C)CCCCCCCOC(=O)c1ccccc1C(=O)OCCCCCCCC(C)C,-0.845% (inactive),–
Nc1ccc2c(c1)Cc1ccccc1-2,2.12% (inactive),–
O=C(O)c1cc(I)cc(I)c1I,0.8% [at 81.1 µM] (inactive),–
CC(C)(C)CC(C)(C)c1ccc(O)cc1,1.28% (inactive),–
O=C=NC1CCCCC1,0.885% (inactive),–
